# According to PubChem BioAssay AID1159580 (chemical genetic matrix, 2015):
# Screen size: about 5,500 compounds; about 2,000 (36%) were called active. Roughly 18% stayed inconclusive and do not appear here. The list shows a part of the results. Unmarked numbers belong to inactive results. Cut-off read from the data, not from the text of the source: active = normalized growth mostly below about 0.91 (no sharp cut-off); inconclusive = no clear call, values can overlap the other calls; inactive = mostly above about 0.92.
# Assay: chemical genetic growth profiling, strain panel (AID 1159580);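 note: tested at 20 µM; growth read once vehicle control cultures reached saturation at 30 °C; 1 = growth at the plate median or of vehicle wells; lower values mean less growth of the strain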
# Details: S. cerevisiae deletion strains, growth OD
# [1] = locus YAR019C, strain CDC15, stronger effect = lower value
# [2] = locus YBL105C, strain PKC1, stronger effect = lower value
# [3] = locus YBR135W, strain CKS1, stronger effect = lower value
# [4] = locus YBR136W, strain MEC1, stronger effect = lower value
# [5] = locus YBR160W, strain CDC28, stronger effect = lower value
# [6] = locus YDL017W, strain CDC7, stronger effect = lower value
# [7] = locus YDL028C, strain MPS1, stronger effect = lower value
# [8] = locus YDL101C, strain DUN1, stronger effect = lower value
# [9] = locus YDL108W, strain KIN28, stronger effect = lower value
# [10] = locus YDL132W, strain cdc53, stronger effect = lower value
# [11] = locus YDL214C, strain PRR2, stronger effect = lower value
# [12] = locus YDR052C, strain DBF4, stronger effect = lower value
# [13] = locus YDR054C, strain cdc34, stronger effect = lower value
# [14] = locus YDR226W, strain ADK1, stronger effect = lower value
# [15] = locus YDR477W, strain SNF1, stronger effect = lower value
# [16] = locus YER123W, strain YCK3, stronger effect = lower value
# [17] = locus YER133W, strain GLC7, stronger effect = lower value
# [18] = locus YFL009W, strain cdc4, stronger effect = lower value
# [19] = locus YFL029C, strain CAK1, stronger effect = lower value
# [20] = locus YFR003C, strain YPI1, stronger effect = lower value
# [21] = locus YFR019W, strain FAB1, stronger effect = lower value
# [22] = locus YFR028C, strain CDC14, stronger effect = lower value
# [23] = locus YGR040W, strain KSS1, stronger effect = lower value
# [24] = locus YGR052W, strain FMP48, stronger effect = lower value
# [25] = locus YGR092W, strain DBF2, stronger effect = lower value
# [26] = locus YHR030C, strain SLT2, stronger effect = lower value
# [27] = locus YHR079C, strain IRE1, stronger effect = lower value
# [28] = locus YHR082C, strain KSP1, stronger effect = lower value
# [29] = locus YHR205W, strain SCH9, stronger effect = lower value
# [30] = locus YIL147C, strain SLN1, stronger effect = lower value
# [31] = locus YJL095W, strain BCK1, stronger effect = lower value
# [32] = locus YJL128C, strain PBS2, stronger effect = lower value
# [33] = locus YJL157C, strain FAR1, stronger effect = lower value
# [34] = locus YJR016C, strain ILV3, stronger effect = lower value
# [35] = locus YJR066W, strain TOR1 (second series), stronger effect = lower value
# [36] = locus YJR066W, strain TOR1, stronger effect = lower value
# [37] = locus YKL048C, strain ELM1, stronger effect = lower value
# [38] = locus YKL067W, strain YNK1, stronger effect = lower value
# [39] = locus YKL101W, strain HSL1, stronger effect = lower value
# [40] = locus YKL193C, strain SDS22, stronger effect = lower value
# [41] = locus YKL203C, strain TOR2, stronger effect = lower value
# [42] = locus YLR113W, strain HOG1, stronger effect = lower value
# [43] = locus YLR133W, strain CKI1, stronger effect = lower value
# [44] = locus YLR403W, strain SFP1, stronger effect = lower value
# [45] = locus YML070W, strain DAK1, stronger effect = lower value
# [46] = locus YMR001C, strain CDC5, stronger effect = lower value
# [47] = locus YMR205C, strain PFK2 (second series), stronger effect = lower value
# [48] = locus YMR277W, strain FCP1, stronger effect = lower value
# [49] = locus YNL006W, strain LST8, stronger effect = lower value
# [50] = locus YNL020C, strain ARK1, stronger effect = lower value
# [51] = locus YNL161W, strain CBK1, stronger effect = lower value
# [52] = locus YNL183C, strain NPR1, stronger effect = lower value
# [53] = locus YNL207W, strain RIO2, stronger effect = lower value
# [54] = locus YNL222W, strain SSU72, stronger effect = lower value
# [55] = locus YNL307C, strain MCK1 (second series), stronger effect = lower value
# [56] = locus YOL078W, strain AVO1, stronger effect = lower value
# [57] = locus YOL136C, strain PFK27, stronger effect = lower value
# [58] = locus YOR061W, strain CKA2, stronger effect = lower value
# [59] = locus YOR119C, strain RIO1, stronger effect = lower value
# [60] = locus YOR231W, strain MKK1, stronger effect = lower value
# [61] = locus YOR329C, strain SCD5, stronger effect = lower value
# [62] = locus YPL031C, strain PHO85, stronger effect = lower value
# [63] = locus YPL153C, strain RAD53, stronger effect = lower value
# [64] = locus YPL204W, strain HRR25, stronger effect = lower value
# [65] = locus YPL209C, strain IPL1, stronger effect = lower value
# [66] = locus YPL256C, strain CLN2, stronger effect = lower value
# [67] = locus YPR025C, strain CCL1, stronger effect = lower value
# [68] = locus YPR106W, strain ISR1, stronger effect = lower value
# [69] = locus YPR111W, strain DBF20, stronger effect = lower value
# [70] = strain NNK1, stronger effect = lower value
# [71] = strain TSCII, stronger effect = lower value
smiles,measurement,setting,value
O=C(Nc1ccc(N2CCOCC2)cc1)c1ccc(-n2cccn2)cc1,normalized growth,[1],0.994
same,normalized growth,[2],0.982
same,normalized growth,[3],0.974
same,normalized growth,[4],0.979
same,normalized growth,[5],0.975
same,normalized growth,[6],0.983
same,normalized growth,[7],0.985
same,normalized growth,[8],0.981
same,normalized growth,[9],0.974
same,normalized growth,[10],0.973
same,normalized growth,[11],0.959
same,normalized growth,[12],0.985
same,normalized growth,[13],0.987
same,normalized growth,[14],0.982
same,normalized growth,[15],0.96
same,normalized growth,[16],0.915
same,normalized growth,[17],0.957
same,normalized growth,[18],0.988
same,normalized growth,[19],0.988
same,normalized growth,[20],0.988
same,normalized growth,[21],0.955
same,normalized growth,[22],0.977
same,normalized growth,[23],0.953
same,normalized growth,[24],1.01
same,normalized growth,[25],0.991
same,normalized growth,[26],1.13
same,normalized growth,[27],1.1
same,normalized growth,[28],1.07
same,normalized growth,[29],0.982
same,normalized growth,[30],0.972
same,normalized growth,[31],1
same,normalized growth,[32],0.95
same,normalized growth,[33],0.966
same,normalized growth,[34],0.986
same,normalized growth,[35],0.96
same,normalized growth,[36],1.1
same,normalized growth,[37],0.946
same,normalized growth,[38],0.954
same,normalized growth,[39],0.931
same,normalized growth,[40],0.981
same,normalized growth,[41],1.04
same,normalized growth,[42],0.9
same,normalized growth,[43],0.962
same,normalized growth,[44],0.984
same,normalized growth,[45],0.928
same,normalized growth,[46],0.983
same,normalized growth,[47],0.95
same,normalized growth,[48],0.985
same,normalized growth,[49],0.979
same,normalized growth,[50],0.96
same,normalized growth,[51],0.978
same,normalized growth,[52],1.03
same,normalized growth,[53],0.979
same,normalized growth,[54],0.977
same,normalized growth,[55],0.958
same,normalized growth,[56],0.972
same,normalized growth,[57],0.923
same,normalized growth,[58],0.952
same,normalized growth,[59],1.01
same,normalized growth,[60],0.949
same,normalized growth,[61],0.985
same,normalized growth,[62],0.962
same,normalized growth,[63],0.958
same,normalized growth,[64],0.924
same,normalized growth,[65],0.979
same,normalized growth,[66],1.02
same,normalized growth,[67],0.982
same,normalized growth,[68],0.976
same,normalized growth,[69],0.968
same,normalized growth,[70],0.977
same,normalized growth,[71],0.982
O=C(CCNNC(=O)c1ccncc1)NCc1ccccc1,normalized growth,"locus YAL040C, strain CLN3, stronger effect = lower value",0.999
same,normalized growth,"locus YCL061C, strain MRC1 (second series), stronger effect = lower value",1
same,normalized growth,"locus YDR150W, strain NUM1, stronger effect = lower value",0.998
same,normalized growth,"locus YDR363W, strain ESC2, stronger effect = lower value",0.959
same,normalized growth,"locus YER002W, strain NOP16, stronger effect = lower value",0.994
same,normalized growth,"locus YGR229C, strain SMI1, stronger effect = lower value",0.986
same,normalized growth,[26],0.978
same,normalized growth,[27],0.975
same,normalized growth,[31],0.972
same,normalized growth,[36],0.961
same,normalized growth,"locus YJR075W, strain HOC1, stronger effect = lower value",0.994
same,normalized growth,[42],0.966
same,normalized growth,"locus YMR263W, strain SAP30, stronger effect = lower value",0.994
same,normalized growth,"locus YNL153C, strain GIM3, stronger effect = lower value",0.99
same,normalized growth,"locus YNL175C, strain NOP13, stronger effect = lower value",0.996
same,normalized growth,[52],0.931
same,normalized growth,"locus YNL197C, strain WHI3, stronger effect = lower value",0.993
same,normalized growth,"locus YNL224C, strain SQS1, stronger effect = lower value",0.998
same,normalized growth,"locus YOR083W, strain WHI5 (second series), stronger effect = lower value",1
same,normalized growth,[60],0.97
same,normalized growth,"locus YPL055C, strain LGE1, stronger effect = lower value",0.987
same,normalized growth,"locus YPL241C, strain CIN2, stronger effect = lower value",1
same,normalized growth,[66],0.974
O=C(NCc1ccncc1)c1ccc(-n2cccn2)cc1,normalized growth,[1],0.989
same,normalized growth,[2],0.984
same,normalized growth,[3],0.982
same,normalized growth,[4],0.982
same,normalized growth,[5],0.984
same,normalized growth,[6],0.992
same,normalized growth,[7],0.983
same,normalized growth,[8],0.982
same,normalized growth,[9],0.982
same,normalized growth,[10],0.984
same,normalized growth,[11],0.972
same,normalized growth,[12],0.987
same,normalized growth,[13],0.988
same,normalized growth,[14],0.983
same,normalized growth,[15],0.972
same,normalized growth,[16],0.941
same,normalized growth,[17],0.969
same,normalized growth,[18],0.981
same,normalized growth,[19],0.988
same,normalized growth,[20],0.98
same,normalized growth,[21],0.962
same,normalized growth,[22],0.979
same,normalized growth,[23],0.96
same,normalized growth,[24],1
same,normalized growth,[25],0.985
same,normalized growth,[26],1.11
same,normalized growth,[27],1.1
same,normalized growth,[28],1.05
same,normalized growth,[29],0.985
same,normalized growth,[30],0.982
same,normalized growth,[31],0.981
same,normalized growth,[32],0.953
same,normalized growth,[33],0.973
same,normalized growth,[34],0.984
same,normalized growth,[35],0.971
same,normalized growth,[36],1.09
same,normalized growth,[37],0.959
same,normalized growth,[38],0.972
same,normalized growth,[39],0.962
same,normalized growth,[40],0.976
same,normalized growth,[41],1.03
same,normalized growth,[42],0.854 (active)
same,normalized growth,[43],0.955
same,normalized growth,[44],0.99
same,normalized growth,[45],0.954
same,normalized growth,[46],0.984
same,normalized growth,[47],0.973
same,normalized growth,[48],0.978
same,normalized growth,[49],0.993
same,normalized growth,[50],0.974
same,normalized growth,[51],0.985
same,normalized growth,[52],1.02
same,normalized growth,[53],0.981
same,normalized growth,[54],0.982
same,normalized growth,[55],0.966
same,normalized growth,[56],0.981
same,normalized growth,[57],0.928
same,normalized growth,[58],0.965
same,normalized growth,[59],1.02
same,normalized growth,[60],0.95
same,normalized growth,[61],0.986
same,normalized growth,[62],0.964
same,normalized growth,[63],0.969
same,normalized growth,[64],0.935
same,normalized growth,[65],0.984
same,normalized growth,[66],1.02
same,normalized growth,[67],0.987
same,normalized growth,[68],0.982
same,normalized growth,[69],0.968
same,normalized growth,[70],0.984
same,normalized growth,[71],0.981
